Calls of active or inactive are those of the source.
Experiments:
[1] = E. coli DRC41 culture turbidity changes, primary screen, E. coli filamentation inducer project, strain DRC41, OD650, 48 h (AID 1152);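 note: E. coli MC1000 strain DRC41 lacking acrAB efflux pump and sulA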; details: E. coli DRC41 (acrAB sulA), higher = more signal, called active from +8 up or from −8 down
[2] = small-molecule binders of probe aLefty1, primary screen, biochemical, small-molecule microarray, 635/667 nm fluorescence (AID 1153); details: higher = more signal;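 note: score merges spot fluorescence with signal-to-noise ratio from the scanned slide images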
[3] = PSAC antagonists in infected red cells, primary screen, cell-based, P. falciparum Indochina, OD700, 1 h (AID 1154); details: P. falciparum Indochina infected RBC osmotic lysis, higher = more signal, called active from +8 up or from −8 down
[4] = PSAC antagonists in infected red cells, primary screen, cell-based, P. falciparum Indochina, OD700, 2 h (AID 1155);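 note: lysis reports solute entry through the parasite surface anion channel PSAC; channel blockers reduce lysis of infected cells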; details: P. falciparum Indochina infected erythrocytes, osmotic lysis OD700; higher = more signal, called active from +8 up or from −8 down
[5] = osmotic lysis modulators in infected erythrocytes, primary screen, PSAC antagonist project, cell-based, P. falciparum Indochina, OD700, 3 h (AID 1156); details: higher = more signal, called active from +8 up or from −8 down
[6] = PSAC antagonists in infected red cells, primary screen, cell-based, P. falciparum Indochina, OD700, 18 h (AID 1157); details: P. falciparum Indochina infected erythrocytes, osmotic lysis OD700, 18 h; higher = more signal, called active from +8 up or from −8 down
[7] = modulators of S6 phosphorylation in cells, primary screen, cell-based, A549, cytoblot, luminescence, serum-stimulated (AID 1158); details: A549 phospho-S6 cytoblot, 5 h, higher = more signal;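 note: serum-stimulated A549 lung adenocarcinoma cells; signal is phosphorylated S6 detected by cytoblot immunostaining with HRP secondary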
[8] = target: NADPH oxidase 2 (Homo sapiens) (UniProt P04839); test: NOX2-dependent H2O2 signal modulators, primary screen, NOX inhibitor project, cell-based, HEK293-NOX2, PMA-stimulated, Amplex Red fluorescence (AID 1159); details: 45 min, higher = more signal, called active from +8 up or from −8 down; note: test concentration not given here
Chain of NADPH oxidase 2 (Homo sapiens) (P04839 whole entry, looked up): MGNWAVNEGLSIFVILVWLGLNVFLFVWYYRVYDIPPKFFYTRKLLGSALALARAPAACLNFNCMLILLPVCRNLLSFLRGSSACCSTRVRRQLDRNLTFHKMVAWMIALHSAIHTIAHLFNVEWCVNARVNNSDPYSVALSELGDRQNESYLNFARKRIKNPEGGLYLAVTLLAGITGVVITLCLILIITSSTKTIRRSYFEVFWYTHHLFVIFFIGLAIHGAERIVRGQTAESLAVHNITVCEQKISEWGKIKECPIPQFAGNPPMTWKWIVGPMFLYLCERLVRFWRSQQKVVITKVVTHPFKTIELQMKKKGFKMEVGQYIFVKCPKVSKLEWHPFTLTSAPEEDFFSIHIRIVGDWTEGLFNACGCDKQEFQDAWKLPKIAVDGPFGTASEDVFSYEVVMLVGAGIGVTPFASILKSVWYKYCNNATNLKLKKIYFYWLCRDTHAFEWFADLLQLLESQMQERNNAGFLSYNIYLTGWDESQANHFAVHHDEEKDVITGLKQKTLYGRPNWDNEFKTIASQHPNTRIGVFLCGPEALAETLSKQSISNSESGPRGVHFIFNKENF

[9] = target: NADPH oxidase 4 (Homo sapiens) (UniProt Q9NPH5); test: NOX4-dependent H2O2 signal modulators, primary screen, NOX inhibitor project, cell-based, HEK293-NOX4, tetracycline-induced, Amplex Red fluorescence (AID 1160); details: 45 min, higher = more signal, called active from +8 up or from −8 down
Chain of NADPH oxidase 4 (Homo sapiens) (Q9NPH5 whole entry, looked up): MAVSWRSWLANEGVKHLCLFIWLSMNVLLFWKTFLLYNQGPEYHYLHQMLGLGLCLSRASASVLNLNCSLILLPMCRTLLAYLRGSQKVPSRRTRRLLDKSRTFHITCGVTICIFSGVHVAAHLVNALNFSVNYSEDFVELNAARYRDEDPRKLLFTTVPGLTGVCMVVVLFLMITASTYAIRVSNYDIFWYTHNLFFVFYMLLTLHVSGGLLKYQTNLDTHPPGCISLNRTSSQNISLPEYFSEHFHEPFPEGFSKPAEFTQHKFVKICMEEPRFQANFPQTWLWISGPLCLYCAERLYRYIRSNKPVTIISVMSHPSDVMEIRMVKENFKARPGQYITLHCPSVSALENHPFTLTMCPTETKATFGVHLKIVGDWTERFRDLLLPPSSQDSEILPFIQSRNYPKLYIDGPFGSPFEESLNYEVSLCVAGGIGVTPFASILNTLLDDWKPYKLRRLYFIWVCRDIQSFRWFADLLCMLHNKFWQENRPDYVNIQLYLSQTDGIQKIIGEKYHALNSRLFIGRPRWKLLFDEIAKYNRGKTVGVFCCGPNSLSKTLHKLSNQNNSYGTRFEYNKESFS

[10] = target: NADPH oxidase 5 (Homo sapiens) (UniProt Q96PH1); test: NOX5-dependent H2O2 signal modulators, primary screen, NOX inhibitor project, cell-based, HEK293-NOX5, Amplex Red fluorescence (AID 1161); details: HEK293-NOX5, ionomycin, 45 min, higher = more signal
Chain of NADPH oxidase 5 (Homo sapiens) (Q96PH1 whole entry, looked up): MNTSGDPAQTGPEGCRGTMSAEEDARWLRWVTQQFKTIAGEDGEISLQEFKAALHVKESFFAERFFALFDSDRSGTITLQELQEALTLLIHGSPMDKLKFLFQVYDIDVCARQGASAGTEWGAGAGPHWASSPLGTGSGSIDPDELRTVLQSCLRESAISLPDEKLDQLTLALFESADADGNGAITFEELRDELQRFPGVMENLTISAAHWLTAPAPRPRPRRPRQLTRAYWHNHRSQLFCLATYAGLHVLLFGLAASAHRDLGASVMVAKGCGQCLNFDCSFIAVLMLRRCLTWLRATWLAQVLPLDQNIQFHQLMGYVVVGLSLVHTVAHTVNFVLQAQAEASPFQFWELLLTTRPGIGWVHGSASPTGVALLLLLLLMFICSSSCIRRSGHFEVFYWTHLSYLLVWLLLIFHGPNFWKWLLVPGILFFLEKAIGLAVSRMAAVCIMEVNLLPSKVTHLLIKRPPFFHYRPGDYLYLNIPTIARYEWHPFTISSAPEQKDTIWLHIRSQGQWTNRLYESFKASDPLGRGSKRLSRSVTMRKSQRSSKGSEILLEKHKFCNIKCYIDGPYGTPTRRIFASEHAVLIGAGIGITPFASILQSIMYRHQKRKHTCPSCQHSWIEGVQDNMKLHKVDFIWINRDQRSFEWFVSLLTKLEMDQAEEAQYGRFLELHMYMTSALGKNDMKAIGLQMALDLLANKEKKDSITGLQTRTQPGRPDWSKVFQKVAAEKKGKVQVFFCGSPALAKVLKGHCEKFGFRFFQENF

[11] = A549 cell viability effects, profiling panel, calcein-AM fluorescence, 48 h, basal (AID 1162); details: higher = more signal; note: test concentration not given here
[12] = adipocyte viability effects, profiling panel, cell-based, 3T3-L1 adipocytes, calcein-AM fluorescence, 48 h, basal (AID 1163); details: 3T3-L1 adipocytes viability, higher = more signal; note: test concentration not given here
[13] = HepG2 cell viability effects, profiling panel, calcein-AM fluorescence, 48 h, basal (AID 1164); details: higher = more signal; note: test concentration not given here
[14] = MM1S cell viability effects, profiling panel, calcein-AM fluorescence, 48 h, basal (AID 1165); details: higher = more signal;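 note: viability of MM1S multiple myeloma cells under basal unstimulated conditions; test concentration not given here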
[15] = basal RPMI8226 viability, no added stimulus, profiling panel, cell-based, calcein-AM fluorescence, 48 h, PK04 Diversity Set (AID 1166); details: RPMI8226 myeloma viability, higher = more signal;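 note: cells grown under basal conditions without added stimulus; test concentration not given here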
[16] = basal HepG2 mitochondrial membrane potential changes, profiling panel, cell-based, JC-1 fluorescence, 24 h, 100 nL compound (AID 1167); details: higher = more signal; note: test concentration not given here
[17] = basal 3T3-L1 adipocyte mitochondrial potential changes, profiling panel, cell-based, JC-1 fluorescence, 3T3-L1 adipocytes, 24 h, 100 nL compound (AID 1168); details: JC-1 mitochondrial fluorescence, higher = more signal, called active from +8 up or from −8 down; note: test concentration not given here
[18] = basal RPMI8226 mitochondrial membrane potential changes, profiling panel, cell-based, JC-1 fluorescence, 24 h, 100 nL compound (AID 1169); details: RPMI8226 myeloma, JC-1 mitochondrial potential fluorescence, higher = more signal; note: test concentration not given here
[19] = basal MM1S mitochondrial membrane potential changes, profiling panel, cell-based, JC-1 fluorescence, 24 h, 100 nL compound (AID 1170); details: higher = more signal; note: test concentration not given here
[20] = A549 lung cancer cell viability effects, profiling panel, resazurin fluorescence, 24 h, PK04 Diversity Set (AID 1171); details: higher = more signal, called active from +8 up or from −8 down; note: test concentration not given here

| Structure (SMILES) | z-score [1] | composite z-score [2] | z-score [3] | z-score [4] | z-score [5] | z-score [6] | z-score [7] | z-score [8] | z-score [9] | z-score [10] | z-score [11] | z-score [12] | z-score [13] | z-score [14] | z-score [15] | z-score [16] | z-score [17] | z-score [18] | z-score [19] | z-score [20] |
| --- | --- | --- | --- | --- | --- | --- | --- | --- | --- | --- | --- | --- | --- | --- | --- | --- | --- | --- | --- | --- |
| C=CC(CO)NC(=O)OCC1c2ccccc2-c2ccccc21 (stereo not given) | -0.878 (inactive) | -0.188 | -0.0039 (inactive) | -0.124 (inactive) | -1.03 (inactive) | 0.182 (inactive) | 0.078 | -0.385 (inactive) | 0.0866 (inactive) | 0.23 | -0.454 | 0.351 | -0.479 | -1.07 | 0.0644 | -0.692 | 0.386 (inactive) | 0.534 | 0.128 | -0.62 (inactive) |
| O=C1C2C=CC(C(O)c3cccc(O)c3)N(Nc3ccccc3F)C2C(=O)N1c1ccccc1 (stereo not given) | 0.906 (inactive) | 0.137 | 9.49 (active) | 1.43 (inactive) | 0.868 (inactive) | 0.0443 (inactive) | 3 | -4.98 (inactive) | -5.16 (inactive) | -6.27 | -0.769 | 0.906 | -1.28 | -1.95 | -1.9 | -1.66 | -1.85 (inactive) | 0.742 | -1.64 | 0.249 (inactive) |
| COCCOC(=O)N1C(=O)[C@@]2(c3ccccc31)[C@H](C(=O)N1CCCCCCC1)[C@H]1C(=O)O[C@H](c3ccccc3)[C@H](c3ccccc3)N1[C@@H]2c1ccc(O)cc1 | 1.51 (inactive) | 3.16 | 0.822 (inactive) | -0.0852 (inactive) | 0.367 (inactive) | -0.0764 (inactive) | 1.94 | -3.28 (inactive) | -0.538 (inactive) | -4 | 0.452 | 0.688 | 1.11 | -0.233 | -1.54 | -0.229 | 1.45 (inactive) | -0.564 | -0.21 | 0.17 (inactive) |
| CC(=O)c1ccc(C(O)C2C=CC3C(=O)N(C)C(=O)C3N2NC(=O)OC(C)(C)C)cc1 (stereo not given) | -1.33 (inactive) | 0.186 | 1.24 (inactive) | 0.957 (inactive) | 0.0395 (inactive) | 0.95 (inactive) | -1.51 | -0.455 (inactive) | -1.57 (inactive) | -1.01 | -1.02 | -0.701 | -0.831 | -0.682 | -0.193 | -1.29 | -0.82 (inactive) | -0.539 | 0.485 | -0.659 (inactive) |
| C=C(CCCC)C(=O)CC[C@H](OC(=O)c1cccnc1)c1ccc(CO)o1 | -0.348 (inactive) | 0.3 | 2.21 (inactive) | 0.101 (inactive) | 0.217 (inactive) | 0.038 (inactive) | -0.253 | 1.25 (inactive) | 0.532 (inactive) | -0.454 | -0.489 | -0.175 | 0.0768 | 0.187 | -0.0395 | -1.48 | -0.572 (inactive) | -0.577 | -0.283 | -0.0291 (inactive) |
| COCCCNC(=O)[C@@]1(Sc2ccc(C)cc2)CC(=O)N(C2CCCCC2)[C@@H]1c1ccc(CO)cc1I | -0.251 (inactive) | -0.649 | 4.53 (inactive) | 0.678 (inactive) | 0.0232 (inactive) | 0.5 (inactive) | -0.0285 | 0.625 (inactive) | -0.102 (inactive) | 1.43 | 0.564 | -0.363 | 0.0565 | -2.54 | -2.33 | 0.634 | -0.201 (inactive) | -0.126 | -1.24 | 0.804 (inactive) |
| COCCOC(=O)N1C(=O)[C@@]2(c3cc(C#CCNC(N)=O)ccc31)[C@H](C(=O)NC[C@H](O)c1ccccc1)[C@H]1C(=O)O[C@H](c3ccccc3)[C@H](c3ccccc3)N1[C@@H]2c1ccc(OCCO)cc1 | -0.242 (inactive) | 0.278 | 2.83 (inactive) | 0.757 (inactive) | 0.742 (inactive) | 0.581 (inactive) | 0.457 | 2.5 (inactive) | 1.01 (inactive) | -0.677 | -0.877 | -0.116 | -1.07 | -0.286 | 0.995 | -1.61 | 0.213 (inactive) | 0.418 | -0.193 | 0.637 (inactive) |
| C=CCN1C(=O)[C@]2(O[C@H](CCO)[C@@H]([Si](C)(C)c3ccc(OC)cc3)[C@@H]2C)c2ccccc21 | -1.95 (inactive) | -0.33 | 11.9 (active) | 2.43 (inactive) | -2.63 (inactive) | 1.19 (inactive) | -0.613 | -0.536 (inactive) | -0.0158 (inactive) | -1.23 | -3.94 | -0.448 | -4.62 | -2.7 | -4.37 | -3.42 | -0.0442 (inactive) | -1.18 | -2.21 | -1.83 (inactive) |
| CN(C)CCCCNC(=O)[C@H]1C[C@H]2C(=O)N[C@@H](Cc3ccccc3)C(=O)N2[C@H]1c1cccc(OCCO)c1 | 2.11 (inactive) | 0.0751 | 2.68 (inactive) | -0.546 (inactive) | -0.282 (inactive) | -1.43 (inactive) | 0.331 | 0.693 (inactive) | 0.863 (inactive) | 1.43 | -0.411 | -0.0901 | 0.219 | 0.642 | 0.826 | 0.17 | -0.259 (inactive) | 0.264 | -0.396 | 1.12 (inactive) |
